Compound activity deposited in PubChem by The Scripps Research Institute Molecular Screening Center.
HTR5A ag = HTR5A agonists in luminescence cell assay, primary screen, counter-screen for OPRM1-OPRD1 heterodimer agonist project, full-deck HTS; cell-based; activation, % at 9.3 µM; actives 0.61% (n = 340,000); AID 504692, 2011; in the data active means activation mostly above about 9.5%, no sharp cut-off; inactive means mostly below about 7.6%;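 further: 0% = cells with vehicle only and 100% = reference agonist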
Target sequence (P47898 whole entry, looked up): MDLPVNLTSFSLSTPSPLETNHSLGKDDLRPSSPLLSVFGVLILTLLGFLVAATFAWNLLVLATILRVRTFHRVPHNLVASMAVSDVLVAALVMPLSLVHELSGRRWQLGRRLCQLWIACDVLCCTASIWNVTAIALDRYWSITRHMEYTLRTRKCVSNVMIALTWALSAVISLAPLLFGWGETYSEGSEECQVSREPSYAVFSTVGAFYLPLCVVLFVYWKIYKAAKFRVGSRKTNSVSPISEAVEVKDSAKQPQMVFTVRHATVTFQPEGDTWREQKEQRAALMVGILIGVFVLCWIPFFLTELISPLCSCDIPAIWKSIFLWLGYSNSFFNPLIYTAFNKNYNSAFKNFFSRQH
MOR-DOR ag = agonists of OPRM1-OPRD1 heterodimerization, primary screen, cell-based, luminescence. Mu-type opioid receptor (Homo sapiens) + Delta-type opioid receptor (Homo sapiens), …. cells. activation, % at 9.3 µM. actives 0.3% (n = 340,000). AID 504326, 2011; in the data active means activation above about 18%;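 further: 0% = vehicle-treated cells and 100% = reference agonist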
HTR5A inv ctr = HTR5A inverse agonists in luminescence cell assay, primary screen, counter-screen for OPRM1-OPRD1 heterodimer inverse agonist project, full-deck HTS. HTR5A cell line, inverse agonism. inhibition, % at 9.3 µM. actives 0.083% (n = 340,000). AID 504634, 2011; in the data active means inhibition mostly above about 23%, no sharp cut-off; inactive means mostly below about 18%;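 further: 0% = cells with DMSO and 100% = no-cell wells with DMSO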
MOR-DOR inv ag-1 = inverse agonists of MOR-DOR heterodimerization, primary screen, cell-based, luminescence | actives 0.21% (n = 340,000) | cell-based MOR-DOR heterodimer luminescence, inverse agonism | inhibition, % at 9.3 µM; in the data active means inhibition above about 22%, passing the limit was not always enough;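 further: 0% = cells with DMSO and 100% = wells without cells with DMSO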
MOR-DOR inv conf = inverse agonists of MOR-DOR heterodimerization, confirmation, cell-based, luminescence; shares compounds with MOR-DOR inv ag-1; cells expressing OPRM1/OPRD1 heterodimer; inhibition, % at 9.3 µM; actives 20% (n = 580); AID 504900, 2011; in the data active means inhibition above about 32%;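 further: 0% = cells with DMSO and 100% = wells lacking cells with DMSO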
HTR5A inv count = HTR5A inverse agonists, counter-screen for OPRM1-OPRD1 inverse agonist project, cell-based, luminescence. 580 tested, under 10 active. inhibition, % at 9.3 µM. AID 504914, 2011. shares compounds with MOR-DOR inv ag-1. HTR5A-expressing cells, inverse agonism;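 further: 0% = cells with DMSO and 100% = no-cell wells with DMSO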
MOR-DOR inv ag-2 = inverse agonists of MOR-DOR heterodimerization, counter-screen for HTR5A inverse agonist project, cell-based, luminescence. inhibition, % at 9.3 µM. U2OS counter-screen cells, complementation luminescence. shares compounds with HTR5A inv ctr. 190 tested, under 10 active;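 further: 0% = cells with DMSO and 100% = wells without cells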
HTR5A inv confrm = HTR5A inverse agonists, retest of hits, confirmation, cell-based, luminescence | AID 504916, 2011 | inhibition, % at 9.3 µM | HTR5A-expressing cells, inverse agonism | shares compounds with HTR5A inv ctr | 190 tested, under 10 active;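 further: 0% = cells with DMSO and 100% = no cells with DMSO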
An asterisk follows results filed as active; i = inactive; · = not tested or not shown. Shown are actives, neighbours in structure and some others; about 1.1% of the full set was active somewhere. Unless noted, how the calls were made is not given here.

SMILES	HTR5A ag	MOR-DOR ag	HTR5A inv ctr	MOR-DOR inv ag-1	MOR-DOR inv ag-2	HTR5A inv confrm	others
Nc1ccc(C(=O)OCC(=O)c2cccc([N+](=O)[O-])c2)cc1	-7.1	-2.9	17.7	18.8	·	·
O=C(CNC(=O)c1ccc(Br)o1)OCC(=O)c1cccc([N+](=O)[O-])c1	-14.0	-18.2	35.7*	83.5*	·	·	MOR-DOR inv conf=i;HTR5A inv count=-22.0
Cc1ccc(C(=O)COC(=O)CNC(=O)c2ccc(Br)o2)cc1[N+](=O)[O-]	-5.1	-10.7	23.3	54.2*	·	·	MOR-DOR inv conf=-64.5;HTR5A inv count=5.5
Cc1cc(C(=O)Nc2ccc(N3CCOCC3)c3nonc23)ccc1[N+](=O)[O-]	0.1	-2.3	-13.4	14.2	·	·
Cc1cc(C(=O)N/N=C/c2cc(Br)cc([N+](=O)[O-])c2O)c2ccccc2n1	-3.2	-3.9	10.8	22.0*	·	·	MOR-DOR inv conf=-0.9;HTR5A inv count=6.8
COc1cccc(OCc2nn3c(=O)c(-c4ccccc4)nnc3s2)c1	0.4	-1.1	-1.3	4.7	·	·
O=C1C=C(N2CCOCC2)c2ccccc2C1=O	-0.4	15.4	1.4	-74.0	·	·
CCOc1cccc(/C=C/c2ccc3cccc(O)c3n2)c1OC	-14.9	-0.7	52.7*	3.2	0.1	-6.7
CCC1(C)Cc2ccccc2-c2c1c(=O)n(-c1ccc(C)cc1)c1nnnn21 (stereo unspecified)	-0.9	-0.8	39.9*	4.6	-120.0	-24.4
CCCN1CCN(C(=O)C2CCCN(c3ncnc4c3nc3n4CCCCC3)C2)CC1 (stereo unspecified)	0.7	-1.4	15.3	7.6	·	·
COCCOC(=O)C1=C(C)OC(N)=C(C#N)C1c1ccc2c(c1)OCO2 (stereo unspecified)	-9.2	-2.0	33.3*	11.0	-25.6	-13.8
CC(C)CCn1c(=O)c2sccc2n2c(CCCC(=O)N3CCN(c4ccccn4)CC3)nnc12	2.3	-2.9	-2.6	14.7	·	·
Cc1ccc(NC(=O)CSc2nnc3c(n2)[nH]c2ccccc23)cc1	11.4	-1.3	8.1	6.7	·	·
Cc1ccc(NC(=O)C(Nc2ccccc2)c2ccccc2)cc1 (stereo unspecified)	-7.0	-3.7	18.2	18.7	·	·
O=C1C=CC(=C(c2ccc(O)cc2)c2ccc(O)cc2)C=C1	-14.7	-5.1	41.9*	19.1	i	-10.4
C[C@H](CO)N1C[C@H](C)[C@@H](CN(C)C(=O)NC2CCCCC2)Oc2ccc(NC(=O)CCC(F)(F)F)cc2C1=O	4.4	-0.2	13.9	1.2	·	·
C/C(=N\Nc1cc(-c2ccccc2)nc(-c2ccccc2)n1)c1ccc(O)c(C)c1	-13.2	-2.3	48.8*	12.3	-203.6	-15.7
Cc1nnsc1C(=O)NNc1ccc(C(C)C)cc1	2.6	-2.8	-49.8	13.7	·	·
O=C(c1cccc(Cl)c1)N1CCC(N2CCC(C(=O)N3CCCC3)CC2)CC1	1.7	-2.6	-4.4	13.3	·	·
O=C(CN1C(=O)C(=O)c2ccccc21)NCCc1ccccc1	-8.9	-11.0	25.4	56.4*	·	·	MOR-DOR inv conf=9.4;HTR5A inv count=11.4
Cc1ccc(SCC(=O)OCC(=O)N(CC(C)C)C2CCS(=O)(=O)C2)cc1C (stereo unspecified)	0.6	-3.5	-1.5	23.7*	·	·	MOR-DOR inv conf=-24.5;HTR5A inv count=-27.8
CC(OC(=O)CC1CCCC1)C(=O)Nc1ccc(S(N)(=O)=O)cc1 (stereo unspecified)	0.3	-0.9	25.6	5.8	·	·
Cc1cc(N(CCO)CCO)ccc1N=Nc1cc(F)ccc1F	-9.9	-4.3	27.3*	21.0	-6.2	12.2
Cc1cc(C(=O)C(C)OC(=O)c2ccc(NC(=O)CC#N)cc2)c(C)n1-c1ccc(OC(F)F)cc1 (stereo unspecified)	0.8	-0.6	-16.0	2.5	·	·
Cc1nc2cc(NC(=O)Nc3ccc(N4CCOCC4)cc3)ccc2n1C	-1.9	-2.2	41.6*	10.3	-59.8	-6.5
CCN(CC(=O)N1CCCC1)S(=O)(=O)c1ccccc1	-3.3	-0.5	12.3	2.4	·	·
O=[N+]([O-])c1cc(/C=N/N/C(=N/c2ccccn2)c2ccccn2)ccc1O	-8.7	-2.3	24.4*	12.1	26.7	-36.5
